VDR inhibitor: vitamin D3 receptor (human) inhibition; P11473; VDR-SRC2-3 peptide fluorescence polarization, 2 h; Potency, µM, for the others: max response, negative = inhibition, hits mostly inhibitors; 400,000 tested, 0.93% active; AID 504847
Target sequence (P11473 whole entry, looked up): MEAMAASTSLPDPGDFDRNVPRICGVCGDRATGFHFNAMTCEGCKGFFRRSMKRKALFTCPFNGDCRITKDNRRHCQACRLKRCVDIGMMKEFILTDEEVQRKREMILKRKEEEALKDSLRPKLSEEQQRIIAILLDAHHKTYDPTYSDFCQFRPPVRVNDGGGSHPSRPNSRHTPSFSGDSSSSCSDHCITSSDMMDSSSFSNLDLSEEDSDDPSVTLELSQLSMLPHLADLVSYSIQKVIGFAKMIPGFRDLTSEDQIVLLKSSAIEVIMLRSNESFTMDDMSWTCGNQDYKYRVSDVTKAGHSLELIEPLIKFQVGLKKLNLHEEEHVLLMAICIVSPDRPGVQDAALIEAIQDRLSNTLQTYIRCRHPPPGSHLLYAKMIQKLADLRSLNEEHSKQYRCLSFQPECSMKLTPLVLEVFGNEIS
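Inhibition of the VDR/SRC2-3 peptide interaction is quantified by fluorescence polarization. Compounds (23 nl, pintool) incubate with the reagents for 2 hours at ambient room temperature.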
Sfp inh: inhibitors of Bacillus subtilis Sfp phosphopantetheinyl transferase; Q9F4F7; Biochemical Sfp PPTase activity, qHTS; Potency, µM, without a hit: largest response in the series, negative = inhibition, most hits filed as inhibitors; 310,000 tested, 3.5% active; AID 1490;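 further: the enzyme is Sfp with the accession as filed and its product quenches rhodamine fluorescence; 0% = enzyme reaction without inhibitor and -100% = no enzyme wells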
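Buffer: 50 mM Hepes-Na pH 7.6, 10 mM MgCl2, 0.01% Nonidet P-40, 0.01% BSA. Enzyme 15 nM, pre-exposed to compound 15 min; substrates then added and fluorescence change tracked over 30 min.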
PLK1 PBD inh: PLK1 (human) polo-box domain binding inhibition; AID 720504; 360,000 tested, 2.8% active; Plk1 PBD binding of FITC phosphopeptide, fluorescence polarization; Potency, µM, for the others: max response, negative = inhibition, actives largely listed as inhibitors; further: series mostly up to about 57 µM; nearly all actives have a fitted effect of over 65% in size
TrxR1 substrate: substrates of rat thioredoxin reductase 1; purified TrxR1 substrate turnover, NADPH consumption readout; Potency, µM (series often up to 114 µM), inactives show top-dose activity change, negative = substrate turnover; 390,000 tested, 0.01% active; AID 588456; further: nearly all actives have a fitted effect of over 50% in size
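Rat TrxR1, dispensed at 90 nM, was prereduced with 400 uM NADPH (final) for 5 min at ~22 deg C, then incubated with compound 15 min before 400 uM selenite. A first-read NADPH fluorescence drop versus no-compound background flagged substrates.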
rTrxR1 inhibitor: inhibitors of rat thioredoxin reductase 1 | recombinant rTrxR1, NADPH fluorescence consumption, selenite substrate | AID 588453 | O89049 | 390,000 tested, 1% active | Potency, µM (highest dose often 114 µM), inactives show at the highest dose activity change, negative = inhibition, usual class: inhibitors; further: nearly all actives have a fitted effect of over 65% in size
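Rat TrxR1 (90 nM in the dispensed reagent) was pre-reduced with 400 uM NADPH for 5 min at room temperature, then incubated with compound for 15 min. After 400 uM selenite was added, NADPH fluorescence (Ex 340/Em 450 nm) was followed for 8 min.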
mIDH1 inhibitor: inhibitors of human mutant IDH1 R132H | O75874 | IDH1-R132H enzyme, NADPH consumption, diaphorase/resazurin fluorescence | Potency, µM (series often up to 76.6 µM), for the others: at the top dose activity change, negative = inhibition, hits mostly inhibitors | 390,000 tested, 0.093% active | AID 602179; further: nearly all actives have a fitted effect of over 65% in size
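IDH1-R132H (0.5 ug/mL dispensed) in pH 7.5 Tris buffer was preincubated 30 min with compound, then given a substrate mix of 0.016 mM NADPH and 2 mM alpha-KG for 80 min at room temperature; remaining NADPH was read by diaphorase/resazurin fluorescence.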
* hit, by the source's call; i = inactive; ? = inconclusive; / = not tested or not shown; [ ] = another dose, or the depositor's remark. Compounds with a hit are over-represented: about 5.2% of the library has one in this group of screens. The call rests on the fitted dose curve; in most records, active means well fitted curve in the direction sought with a large enough effect; inconclusive means small, poorly fitted or top-dose-only effect, or another doubt; inactive means no such curve, though single readings can be large; an effect the other way counts as inactive or inconclusive. Unless noted, on the % scale 0 is the no-effect control and ±100 the full control effect; potency means the concentration at half of the fitted maximal effect.

SMILES | VDR inhibitor | Sfp inh | PLK1 PBD inh | TrxR1 substrate | rTrxR1 inhibitor | mIDH1 inhibitor
N#CC(=C(/N)Sc1ccccc1N)/C(C#N)=C(\N)Sc1ccccc1N | / | 56µM* | / | / | / | /
CN1CCN(C(c2ccc(C(F)(F)F)cc2)c2cc(Cl)c3cccnc3c2O)CC1 (configuration not stated) | / | 45µM* | / | / | / | /
O=C(/C=C/c1ccc[nH]1)c1ccccc1 | 79µM* | 56µM* | 30µM* | -8%[57.1 µM] | -7%[57.1 µM] | 5%
COC(=O)c1sc(=S)n(-c2cccc(Cl)c2)c1N | ? | 32µM* | 8.4µM* | 5% | 4% | 3%
O=C(c1ccco1)N1CCC2(CCCN(c3ccccc3)C2)CC1 | ? | -19% | / | / | / | /
COc1ccc(C2C(C(=O)c3cccs3)=C(O)C(=O)N2c2nnc(C)s2)cc1OC (configuration not stated) | -1% | 56µM* | ? | 7% | -3% | 6%
O=C1C2C3C=CC(CNS(=O)(=O)c4ccccc4[N+](=O)[O-])(O3)C2C(=O)N1c1ccccc1 (configuration not stated) | -13% | 28µM* | 67µM* | 15%[57.1 µM] | 18µM* | -1%
COCCNc1nc(Oc2cncc(Cl)c2)c2sccc2n1 | / | / | -3% | / | / | /
CN(CC(=O)Nc1ccccc1Cl)C(=O)COC(=O)CSc1ccc(F)cc1 | -2% | / | -8% | -8% | -8% | 5%
CCOC(=O)c1c(/N=C/c2cccc([N+](=O)[O-])c2O)sc2c1CCC2 | -32% | 18µM* | 27µM* | -7% | -35% | 5%
CCCCc1nc2sc3c(SCCN(C)C)ncnc3c2c2c1CCC2 | ? | ? | -6% | -2%[57.1 µM] | 5%[57.1 µM] | -3%
NC(=O)c1cc2ccc(O)cc2oc1=Nc1ccccc1 | -4% | ? | 15µM* | i | ? | 4%
CC1(C)CC(=O)c2sc(NS(=O)(=O)Cc3ccccc3)nc2C1 | ? | 2% | 24µM* | -6% | -3% | 5%
Cc1ccc(/C=C/C(=O)Nc2nnc(C)s2)o1 | -7% | -10% | -12% | -5% | 28µM* | 4%
COc1ccccc1NC(=S)NNC(=S)Nc1ccc(OC(F)F)cc1 | ? | -27% | 24µM* | 7%[57.1 µM] | -21%[57.1 µM] | 23%
CN(Cc1ccco1)c1ncnc2ccc(-c3ccccc3C(F)(F)F)cc12 | 32µM* | ? | / | / | / | /
C=CCN=C1NN=C(c2cc(C)n(CCOC)c2C)CS1 | 2% | 40µM* | -1% | -13% | -10% | -3%
O=C(O)c1ccc(NC2=C/C(=N/S(=O)(=O)c3cccs3)c3ccccc3C2=O)cc1 | / | / | ? | / | / | 19%
COc1ccc(Oc2nc3c(c(=O)n(Cc4ccccc4Cl)c(=O)n3C)n2C)cc1 | -2% | / | / | -3% | 14% | -24%
CCCc1[nH][nH]c(=O)c1C(c1ccc(Br)cc1)C(C#N)C#N (configuration not stated) | 79µM* | ? | 6µM* | -10% | ? | -11%
O=C(c1ccccc1)c1ccc(OCCO)cc1 | 1% | 16% | 1% | -4% | 1% | 0%
O=S(=O)(c1ccc(Br)cc1)c1nc(-c2ccco2)oc1NCCCn1ccnc1 | 6% | / | -14% | -2% | -16% | 6%
COc1ccc([C@H]2CC(=O)C=C(/C=C/Cc3ccccc3)C2)cc1 | 79µM* | / | -15% | -4% | -20%[57.1 µM] | -16%
COc1ccc(CN=Cc2c(C(F)(F)F)[nH][nH]c2=O)cc1 | -14% | 14% | 27µM* | -6% | -4% | 2%
CN(Cc1ccccc1)Cc1c(O)ccc2ccccc12 | ? | -17% | ? | 11% | -43% | 0%
SMILES | VDR inhibitor | Sfp inh | PLK1 PBD inh | TrxR1 substrate | rTrxR1 inhibitor | mIDH1 inhibitor
COc1ccc(CNC(=O)C2CCCN2C(=O)NCc2ccccc2)cc1 (configuration not stated) | -10% | 19% | 1% | 4% | 21% | -2%
O=[N+]([O-])c1c(NCCCO)cc(N2CCCCCC2)c2nonc12 | -10% | -9% | -5% | -15%[57.1 µM] | -66% | 3%
COc1ccc(-c2nc3cnc(Oc4ccccc4)nc3n(CCC#N)c2=O)cc1 | -1% | 13% | / | / | / | /
COc1ccc(-c2noc(CSc3nnc(-c4ccncc4)n3-c3ccc(C)c(C)c3)n2)cc1 | 11% | / | / | 2% | 14% | 11%
Cc1n[nH]c(=S)n1/N=C/c1ccc(OCc2ccc(Cl)cc2)cc1 | -3% | -24% | -11% | 4% | 11% | 7%
COC(=O)C(C(=O)OC)c1ccccc1CNS(=O)(=O)c1ccc(C)cc1 | / | / | -3% | / | / | /
CC(C)(C)OC(=O)N1C=CCC1CN1C(=O)COCC1=O (configuration not stated) | -13% | -2% | / | 0% | 13% | /
Cc1ccc2ncc(C(=O)Nc3ccc(F)cc3F)c(=O)n2c1 | -13% | / | / | -8% | -6% | -11%
COc1cc(-c2coc3c(C(=O)NCc4cccc(Cl)c4)cccc23)ccc1O | / | / | 3% | / | / | /
c1cn2cc(CN3CCOCC3)nc2s1 | 9% | -8% | 2% | 4%[57.1 µM] | -1% | -6%
O=C(Nc1nnc2n1CCS2)c1ccc(Br)o1 | -6% | 56µM* | -14% | -2% | 13% | -3%
O=c1cc[nH]c2c(C(F)(F)F)cccc12 | 33% | 12% | -5% | 0% | 8% | -6%
CN(C(=O)COC(=O)CSc1ccccc1)c1c(N)n(Cc2ccccc2)c(=O)[nH]c1=O | / | / | -9% | / | / | 3%
CCOC(=O)c1c[nH]c2c3c(ccc2c1=O)CCCC3 | 7% | 4% | -1% | 0% | 2% | 9%
COc1ccc(Cn2nnnc2CN(Cc2cc3cc(C)ccc3[nH]c2=O)C2CCCC2)cc1 | 7% | 20µM* | -5% | 9% | -28% | 3%
CCC(C(=O)Nc1nc(C)cs1)c1ccccc1 (configuration not stated) | ? | 17% | 27µM* | 10%[57.1 µM] | 18%[57.1 µM] | 2%
CCCCCC1=C2CNC(CCC)(C(=O)OC)C=C2C(C)C1=O (configuration not stated) | / | -7% | / | / | / | /
CCOCc1[nH]c(=S)[nH]c(=O)c1Cc1ccc(OCC(C)C)cc1 | 8% | 9% | 24µM* | -5%[57.1 µM] | -2%[57.1 µM] | -3%

Assay outcomes as filed in PubChem BioAssay.
